Several values for one entry are separate records, joined by “and”; a condition that tells them apart may be missing. Equal values may be shown once. This is part of a sample that, as a whole, favours compounds with a hit. Of some 83,000 tested, about 20% had one in any assay.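 Negative percent growth values reflect cell death: -40 means 40% of the cells present at the start died, and -100 means all died.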 Activity calls are given as the source filed them. The calls were made as follows: active = growth percent below 10; inactive = the rest.

The test deals with HL-60(TB) leukemia. Briefly: NCI-60 one-dose screen, 48 h (100 = growth as untreated, 0 = no growth, -100 = all killed). Particulars: 10 µM unless noted.
Take `COc1cc(-c2ccc(N=Nc3ccc4c(S(=O)(=O)O)ccc(N)c4c3O)c(OC)c2)ccc1N=Nc1ccc2c(S(=O)(=O)O)ccc(N)c2c1O`: the growth is 115% (inactive).
Turning to `CCn1c(Cc2ccccc2Nc2c(Cl)cccc2Cl)nnc1SCC(=O)Nc1ccccc1C(F)(F)F`, the growth is 86.9% (inactive).
With `COc1cc(-c2n/c(=C\c3c(O)[nH]c4ccccc34)cc3c2=Nc2ccccc2-3)cc(OC)c1OC`, the growth was -15.3% (active).
Then `CCCCNC(=O)CC1=C(C)/C(=C/c2[nH]c(-c3ccc[nH]3)cc2OC)N=C1C`, with 12.9% (inactive); and `O=C(Nc1nc2ccc(F)cc2s1)c1cc(-c2ccc(F)cc2)n2nc(-c3ccccc3)cc2n1`, with 92.9% (inactive); and `CC(C)C/C=C/C=C/C(=O)N[C@@H](CC(N)=O)C(=O)N[C@@H]1C(=O)N[C@H](c2ccc(O)cc2)C(=O)N[C@H](CCCN)C(=O)N[C@H]([C@@H](C)O)C(=O)N[C@H](c2ccc(O)cc2)C(=O)N[C@H](c2ccc(O)cc2)C(=O)N[C@H]([C@H](C)O)C(=O)N[C@H](Cc2ccccc2)C(=O)N[C@H](CCCN)C(=O)N[C@H](c2ccc(O[C@H]3O[C@@H](CO)[C@@H](O)[C@@H](O)[C@H]3O[C@@H]3O[C@H](CO)[C@H](O)[C@H](O)[C@@H]3O)cc2)C(=O)N[C@H]([C@H](C)O)C(=O)N[C@H](c2ccc(O)cc2)C(=O)NCC(=O)N[C@H](CC(C)C)C(=O)N[C@H](C)C(=O)N[C@H](c2ccc(O)c(Cl)c2)C(=O)O[C@@H]1C(N)=O`, with 72.1% (inactive).
Then `O=C(COc1ccc(/C=C2\Oc3ccccc3C2=O)cc1)Nc1nc2c(s1)CCCC2`, with -72.2% (active); and `COc1ccc2[nH]c(O)c(C(=Nc3ccc(N(C)C(=O)CN4CCN(C)CC4)cc3)c3ccccc3)c2c1`, with -14.9% (active).
Then `CCOC(=O)c1cc2c(=O)oc3ccccc3c2oc1=O`, with 106% (inactive).
As for `COc1cccc(-n2cc(-c3nc(Nc4cc(C)[nH]n4)c4ccccc4n3)nn2)c1`, the growth was 48.1% (inactive).
The result for `O=c1sc2ncnc3ncn1c32` reads 85.1% (inactive); that for `CCCCNC(=O)Oc1ccc(/C(=C(\C)c2ccc(Cl)cc2)c2ccc(OCCN(CC)CC)cc2)cc1`, 69.8% (inactive); that for `CS(=O)(=O)Nc1ccc(Nc2c3ccccc3nc3cc([N+](=O)[O-])ccc23)cc1`, -8.01% (active).
Then `CCCCN(CCCC)c1ccc(C(=O)O)cc1`, with 104% (inactive); and `CCN(CC)CCNC(=O)c1c(C)[nH]c(/C=C2\C(=O)Nc3cc(NC(=O)NC(=O)c4ccc(OC)cc4F)ccc32)c1C`, with 95.9% (inactive).
For the compound `COc1ccc2c(=O)cc(C(Cl)(Cl)Cl)oc2c1`, the growth is -32.6% (active).
The result for `CN(C)CCNC(=O)c1cccc(-c2cnc3ccc(-c4ccc5c(c4)OCO5)nn23)c1` reads 64.1% (inactive); that for `CN(C=O)c1ccccc1`, 101% (inactive).
As for `COc1ccc(C2NC(=O)Nc3ccccc32)c(OC)c1` (stereo not given), the growth was 93.2% (inactive).
The result for `CC(c1ccccc1)n1ccnc1CO` (stereo not given) reads 101% (inactive); that for `CCCCCCCCCCCCSC(=NC)NC`, -37.6% (active) and 38.4% (inactive); that for `COc1cc2nc(Cl)nc(Nc3ccc(S(=O)(=O)Nc4nccs4)cc3)c2cc1OC`, 102% (inactive).
For `O=C(O)c1ccc(OCc2ccccc2)cc1`, the growth is 103% (inactive).
The result for `OCC1C2C=CC(C2)C1CO` (stereo not given) reads 87.5% (inactive); that for `C=C1NC(=O)C(C(C)CC)NC(=O)C2CSCC(NC(=O)CCC(=O)O)C(=O)NC(Cc3ccccc3)C(=O)NC(C)C(=O)NC(CC(C)CC)C(=O)NC(C(=O)NC(Cc3ccccc3)C(=O)N3CCCC3C(=O)N2)C(C)OC(=O)C(CO)NC(=O)C(C(O)COC)N(C)C(=O)C(C(C)C)NC(=O)C(CC(C)CC)NC1=O` (stereo not given), -26.8% [6 µM] (active).
